# From the supplement of paper PMC12282887
# ± gives the standard deviation of the averaged measurements.
# Legend:
# Assay in all cases: promoter activity interaction Z-score (Lux/OD deviation from empty-vector control); higher = stronger promoter induction by the compound
# [1] = tested on: E. coli BW25113 acrABp lux reporter
# Outline: (§1)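 E. coli BW25113 luxCDABE reporter strains grew at 37°C in 40 µl LB Lennox in 384-well plates, with OD600 and luminescence read every 30 min for 12 h. After integration over 0–8 h for wild type or 1–9 h for deletion strains, wells under 10% of the median growth value were removed. Each score is the Z-transformed residual of growth-normalised luminescence fitted against a control.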
# [2] = tested on: E. coli BW25113 micFp lux reporter
# Outline: as §1
# [3] = tested on: E. coli BW25113 ompFp lux reporter
# Outline: as §1
# [4] = tested on: E. coli BW25113 robp lux reporter
# Outline: as §1
# [5] = tested on: E. coli BW25113 soxSp lux reporter
# Outline: as §1
# [6] = tested on: E. coli BW25113 tolCp lux reporter
# Outline: as §1
# [7] = 0.064 µg/ml, genetic background: wild type
# [8] = 0.064 µg/ml, genetic background: ΔmarA
# [9] = 0.064 µg/ml, genetic background: Δrob
# [10] = 0.064 µg/ml, genetic background: ΔsoxS
# [11] = 0.13 µg/ml, genetic background: wild type
# [12] = 0.13 µg/ml, genetic background: ΔmarA
# [13] = 0.13 µg/ml, genetic background: Δrob
# [14] = 0.13 µg/ml, genetic background: ΔsoxS
# [15] = 0.26 µg/ml, genetic background: wild type
# [16] = 0.26 µg/ml, genetic background: ΔmarA
# [17] = 0.26 µg/ml, genetic background: Δrob
# [18] = 0.26 µg/ml, genetic background: ΔsoxS
# [19] = 0.51 µg/ml, genetic background: wild type
structure (smiles),measurement,setting,value
C[C@H]1c2cccc(O)c2C(=O)C2=C(O)[C@]3(O)C(=O)C(C(N)=O)=C(O)[C@@H](N(C)C)[C@@H]3[C@@H](O)[C@@H]21 [Doxycycline],promoter activity interaction Z-score,[1]; [7],0.468 ± 0.23
same,promoter activity interaction Z-score,[1]; [8],-0.101 ± 0.52
same,promoter activity interaction Z-score,[1]; [9],0.667 ± 0.18
same,promoter activity interaction Z-score,[1]; [10],0.902 ± 0.18
same,promoter activity interaction Z-score,[1]; [11],1.36 ± 0.11
same,promoter activity interaction Z-score,[1]; [12],0.0555 ± 0.26
same,promoter activity interaction Z-score,[1]; [13],2.17 ± 0.61
same,promoter activity interaction Z-score,[1]; [14],2.67 ± 1.3
same,promoter activity interaction Z-score,[1]; [15],3.4 ± 0.4
same,promoter activity interaction Z-score,[1]; [16],-0.561 ± 0.26
same,promoter activity interaction Z-score,[1]; [17],3.18 ± 0.3
same,promoter activity interaction Z-score,[1]; [18],3.94 ± 0.66
same,promoter activity interaction Z-score,[2]; [7],1.47 ± 0.83
same,promoter activity interaction Z-score,[2]; [8],0.45 ± 0.069
same,promoter activity interaction Z-score,[2]; [9],-0.0978 ± 0.028
same,promoter activity interaction Z-score,[2]; [10],0.831 ± 0.11
same,promoter activity interaction Z-score,[2]; [11],2.59 ± 0.24
same,promoter activity interaction Z-score,[2]; [12],0.672 ± 0.35
same,promoter activity interaction Z-score,[2]; [13],0.226 ± 0.065
same,promoter activity interaction Z-score,[2]; [14],2.53 ± 0.24
same,promoter activity interaction Z-score,[2]; [15],1.58 ± 0.61
same,promoter activity interaction Z-score,[2]; [16],1.02 ± 0.22
same,promoter activity interaction Z-score,[2]; [17],-0.177 ± 0.23
same,promoter activity interaction Z-score,[2]; [18],2.84 ± 1.2
same,promoter activity interaction Z-score,[2]; [19],-0.656 ± 0.6
same,promoter activity interaction Z-score,[3]; [7],2.17 ± 0.36
same,promoter activity interaction Z-score,[3]; [8],2.03 ± 0.54
same,promoter activity interaction Z-score,[3]; [9],2.36 ± 0.68
same,promoter activity interaction Z-score,[3]; [10],2.91 ± 0.58
same,promoter activity interaction Z-score,[3]; [11],2.54 ± 0.84
same,promoter activity interaction Z-score,[3]; [12],1.92 ± 0.47
same,promoter activity interaction Z-score,[3]; [13],2.05 ± 0.15
same,promoter activity interaction Z-score,[3]; [14],3.33 ± 0.7
same,promoter activity interaction Z-score,[3]; [15],0.914 ± 0.97
same,promoter activity interaction Z-score,[3]; [16],-0.13 ± 1.5
same,promoter activity interaction Z-score,[3]; [17],-1.55 ± 0.46
same,promoter activity interaction Z-score,[3]; [18],2.96 ± 1.1
same,promoter activity interaction Z-score,[4]; [7],0.541 ± 0.37
same,promoter activity interaction Z-score,[4]; [8],0.726 ± 0.57
same,promoter activity interaction Z-score,[4]; [9],0.325 ± 0.7
same,promoter activity interaction Z-score,[4]; [10],1.37 ± 0.15
same,promoter activity interaction Z-score,[4]; [11],-0.332 ± 0.71
same,promoter activity interaction Z-score,[4]; [12],-0.921 ± 0.38
same,promoter activity interaction Z-score,[4]; [13],-0.263 ± 1.5
same,promoter activity interaction Z-score,[4]; [14],0.43 ± 1.4
same,promoter activity interaction Z-score,[4]; [15],-1.3 ± 0.03
same,promoter activity interaction Z-score,[4]; [16],-1.65 ± 0.046
same,promoter activity interaction Z-score,[4]; [17],-2.35 ± 0.43
same,promoter activity interaction Z-score,[4]; [18],-1.67 ± 0.45
same,promoter activity interaction Z-score,[4]; [19],-0.891 ± 0.46
same,promoter activity interaction Z-score,[5]; [7],0.306 ± 0.015
same,promoter activity interaction Z-score,[5]; [8],0.57 ± 0.091
same,promoter activity interaction Z-score,[5]; [9],0.328 ± 0.17
same,promoter activity interaction Z-score,[5]; [10],0.664 ± 0.32
same,promoter activity interaction Z-score,[5]; [11],0.688 ± 0.29
same,promoter activity interaction Z-score,[5]; [12],0.899 ± 0.1
same,promoter activity interaction Z-score,[5]; [13],0.658 ± 0.49
same,promoter activity interaction Z-score,[5]; [14],1.87 ± 0.49
same,promoter activity interaction Z-score,[5]; [15],1.52 ± 0.49
same,promoter activity interaction Z-score,[5]; [16],2.111 ± 0.021
same,promoter activity interaction Z-score,[5]; [17],0.693 ± 0.49
same,promoter activity interaction Z-score,[5]; [18],2.44 ± 1
same,promoter activity interaction Z-score,[5]; [19],1.1 ± 0.16
same,promoter activity interaction Z-score,[6]; [7],0.271 ± 0.51
same,promoter activity interaction Z-score,[6]; [8],1.62 ± 0.076
same,promoter activity interaction Z-score,[6]; [9],-0.121 ± 0.96
same,promoter activity interaction Z-score,[6]; [10],0.793 ± 0.57
same,promoter activity interaction Z-score,[6]; [11],0.44 ± 0.19
same,promoter activity interaction Z-score,[6]; [12],0.772 ± 1.2
same,promoter activity interaction Z-score,[6]; [13],0.309 ± 0.4
same,promoter activity interaction Z-score,[6]; [14],2.09 ± 0.67
same,promoter activity interaction Z-score,[6]; [15],0.167 ± 0.028
same,promoter activity interaction Z-score,[6]; [16],0.714 ± 0.019
same,promoter activity interaction Z-score,[6]; [17],2.36 ± 3.6
same,promoter activity interaction Z-score,[6]; [18],2.12 ± 1
same,promoter activity interaction Z-score,[6]; [19],0.561 ± 1.1
